High-throughput results (PubChem)
Most compounds without a hit are left out; they make up all but 21% or so of the library.
Pf growth 48h: inhibits P. falciparum growth in the first generation, 48 h | AID 504832 | 310,000 tested, 5.9% active | Potency, µM (highest dose often 28.7 µM), inactives show at the top dose activity change, negative = inhibition, usual class: inhibitors | P. falciparum luciferase growth in erythrocytes, 48 h; note: potency is the fitted concentration of half-maximal effect; % is set by controls: 0 for no effect and ±100 for the full control effect
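Here the parasites carry a stable luciferase gene and grow inside erythrocytes in Albumax-based RPMI medium with compound for one erythrocytic cycle. Activity is scored as loss of luminescent signal.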
Pf growth 96h: P. falciparum growth inhibition at 96 hour, primary screen for plastid delayed-death inhibitors; P. falciparum luciferase reporter growth, 96 h; Potency, µM (highest dose often 28.7 µM), for inactives: top-dose activity change, negative = inhibition, most hits filed as inhibitors; 320,000 tested, 6.9% active; AID 504834; note: potency is the fitted concentration of half-maximal effect; % is set by controls: 0 for no effect and ±100 for the full control effect
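96 h incubation, 37 C, 5% CO2, of luciferase-reporter P. falciparum-infected RBCs (2% hematocrit, 0.05% parasitemia final) with test compounds; endpoint luminescence.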
NS1 function inh: influenza NS1 inhibition | Potency, µM (series often up to 46.1 µM), for the others: at the top dose activity, positive = more growth | 270,000 tested, 0.4% active | AID 2326; calls by dose curve; note: potency is the fitted concentration of half-maximal effect; actives are rising curves; nearly all actives have a fitted effect of over 50% in size
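A cell-based growth assay was used: compounds that relieve NS1-induced slow growth of budding yeast raise OD600. Assay medium was yeast nitrogen base with ammonium sulphate and -URA supplement, pH 6.0, with 2% galactose.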
Cycloheximide cs: counter-screen for Shiga toxin inhibitors: cycloheximide protein synthesis inhibition; 300,000 tested, 12% active; max response, %; cell reporter, cycloheximide protein synthesis inhibition counterscreen; in the data active = max response mostly above about 13%, no sharp cut-off; inactive = mostly below about 14%; note: read at 38.3 µM for the half of the compounds with a filed dose; 0% is about no effect
Shiga inhibitor: inhibitors of Shiga toxin in Vero cells; AID 2315; 290,000 tested, 9.2% active; Vero cells, Shiga toxin protein synthesis inhibition reporter; inhibition, % at 38.7 µM; in the data active = inhibition mostly above about 28%, no sharp cut-off; inactive = mostly below about 43%; note: 0% is about no effect
Sm TGR inh: inhibitors of Schistosoma mansoni thioredoxin glutathione reductase. Q962Y6. purified TGR, DTNB reduction, TNB absorbance 405 nm. Potency, µM (doses to about 114 µM), for inactives: at the top dose activity change, negative = inhibition, hits mostly inhibitors. 360,000 tested, 3% active; note: potency is the fitted concentration of half-maximal effect; % is set by controls: 0 for no effect and ±100 for the full control effect; nearly all actives have a fitted effect of over 60% in size
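First, TGR (20 nM dispensed) and NADPH were mixed with compound. Second, a 15 min room-temperature incubation followed. Third, further NADPH and then DTNB were added to start the reaction. Finally, TNB absorbance was monitored kinetically.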
An asterisk follows results filed as active; ? = inconclusive; / = no result given; [ ] = another dose, or the depositor's remark. Unless noted, calls come from the whole dose curve; as a rule, active = well fitted curve in the direction sought with a large enough effect; inconclusive = small, poorly fitted or top-dose-only effect, or another doubt; inactive = no such curve, though single readings can be large; an effect the other way counts as inactive or inconclusive.

SMILES	Pf growth 48h	Pf growth 96h	NS1 function inh	Cycloheximide cs	Shiga inhibitor	Sm TGR inh
C/C(CC(=O)Nc1ccc(N(C)C)cc1)=N\NC(=O)c1cnccn1	?	34%	27%	23*	63*	35µM*
Cc1ncc(CO)c(/C=N/N=C/c2ccccc2O)c1O	?	-8%	13%	16*	34	-16%
Cc1csc2nc(COC(=O)c3cccc(NC(=O)COc4ccc(Cl)cc4)c3)cc(=O)n12	/	/	/	/	/	5%
CCN(CC)CCCN1C(=O)C(=O)/C(=C(/O)c2ccc(C)cc2)C1c1ccccn1 (configuration not stated)	6%	3.3µM*	?	-3	8	-5%
COc1ccccc1-c1nc(C#N)c(NCCCn2ccnc2)o1	-17%	-20%	1%	-2	-8	8%
CC(=O)NC(CC(=O)OC(C)C(=O)Nc1ccc(Cl)cn1)c1ccccc1 (configuration not stated)	-9%	21%	/	/	/	1%
CSc1nc(-c2ccccc2)nc(N2CCOCC2)c1C(C)=O	16%	17%	/	-2	-16	10%
CCS(=O)(=O)c1ncc(Cl)c(C(=O)Nc2ccc(S(=O)(=O)N3CCC(C)CC3)cc2)n1	15%	64%	1%	-1	-13	0.45µM*
NC(=O)N/N=C1\CC[C@H](O)C[C@@H]1CC(=O)O	/	/	0%	/	/	/
O=C(Cc1ccc(Br)cc1)c1ccc(O)cc1O	71%	/	-239%	49*	186*	3%
CCCCC(=O)Nc1ccc2c(c1)oc1ccccc12	361%	278%	6%	25*	73*	7%
CN(C)C(CNc1nnnn1-c1ccccc1)c1ccco1 (configuration not stated)	-2%	9%[5.75 µM]	?	-1	-17	45µM*
O=C(NCc1ccccc1)NCc1cccs1	73%	?	-1%	22*	41*	0%
CCOC(=O)CN(C(=O)CN1CCC(n2nnc3cc(C)ccc32)CC1)c1ccccc1	/	5.2µM*	-7%	-4	-7	-7%
O=C(CNC(=S)NC(=O)c1ccc(F)cc1)c1ccccc1	40%	20%	-2%	6	10	-2%
Cc1cc2nc(/C=C/c3cccnc3)[nH]c2cc1C	-81%	-1%	2%	31*	40*	12%
CCNc1nc(OC)nc(Oc2ccc(=O)n(-c3ccccc3)n2)n1	0.93µM*	0%[5.75 µM]	3%	7	5	2%
O=C(CCN1C(=O)/C(=C\c2ccccc2)SC1=S)N1CCOCC1	12µM*	-14%	1%	-1	-2	6%
CCN(CC)CCNC(=O)C1CCN(S(=O)(=O)c2c(C)noc2/C=C/c2ccccc2F)CC1	?	?	-13%	-2	-6	0%
CCCCS(=O)(=O)N1CCCC(C(=O)NCC2CCCO2)C1 (configuration not stated)	19%	0%	8%	-2	13	-9%
COc1ccc(C2=NOC(Cn3nc(C(=O)NCc4ccc(OC(F)(F)F)cc4)cc3-c3ccccc3)C2)cc1 (configuration not stated)	10µM*	-20%	/	/	/	0%
O=C(NCC1CCCN(C(=O)c2cccnc2)C1)c1ccc(-c2ccccc2)cc1 (configuration not stated)	-13%	15%	-3%	7	4	4%
CCCn1c(=NC(=O)c2ccc3c(c2)OCO3)c(C#N)cc2c(=O)n3cccc(C)c3nc21	15%	5%[5.75 µM]	-63%	-4	-1	-17%
CS(=O)(=O)NC1c2cccc3cccc(c23)C1N1CCOCC1 (configuration not stated)	6%	-1%	1%	-3	-16	-17%
Cc1ccc(NC(=O)/C=C/c2ccc(C)o2)c(C)c1	/	/	/	/	/	7.9µM*
SMILES	Pf growth 48h	Pf growth 96h	NS1 function inh	Cycloheximide cs	Shiga inhibitor	Sm TGR inh
CN1CC=C(c2c[nH]c3ccccc23)CC1	2.6µM*	24%	?	-1	-6	0%
O=C(Nc1cccc(C(F)(F)F)c1)N1CC2CCCN2c2ccccc21 (configuration not stated)	/	/	/	/	/	-15%
Cc1ccccc1[C@@H](NC(=O)OC(C)(C)C)C(=O)OC(C)(C)C	4%	?	/	/	/	-1%
c1csc(-c2ncc3ccccn23)c1	32%	?	-1%	40*	68*	-20%
CCC(=O)Nc1c(OC(=O)CC)ccc2c(C)cc(=O)oc12	-9%	3.7µM*	-2%	-5	10	-22%
O=[N+]([O-])c1ccc(O)c(CN2CCCCCC2)c1	2%	3%	0%	-2	/	2%
O=C(CSc1nnc2ccc(-c3cccnc3)nn12)Nc1ccccc1F	17%	-13%	/	/	/	-5%
COc1cc(CNC(C)(C)CO)cc(Br)c1OCc1ccc(Cl)cc1Cl	12µM*	13µM*	-18%	-5	-3	-3%
O=C1C2CCCN2C(c2ccncc2)N1c1ccc(Cl)c(Cl)c1 (configuration not stated)	13µM*	0.83µM*	-2%	-2	-13	0%
O=c1[nH]c(CSc2nc3ccccc3s2)nc2ccccc12	37%	60%	-3%	30*	52*	2%
Cc1cc(N2C(=O)C3CCCN3C2c2sccc2C)no1 (configuration not stated)	13%	-14%	1%	2	23	-27%
O=C(Nc1ccc2c3c(cccc13)CC2)c1ccco1	49%	/	-44%	19*	53	-23%
COc1cc2nc(NCCC(C)C)n3nc(-c4ccccc4)nc3c2cc1OC	/	/	/	/	/	-5%
CCOc1cccc(C2C(C(=O)c3ccc(C)o3)=C(O)C(=O)N2CCCn2ccnc2)c1 (configuration not stated)	0%	-6%	/	/	/	?
C/C(=N\NC(=O)c1ccc2c(c1)OCCO2)c1ccccc1	-29%	438%	-1%	21*	52*	13%
CCNc1nc2c(c(=O)n(C)c(=O)n2C)n1Cc1ccc(Cl)cc1	-7%	?	-4%	1	-6	-19%
COc1cccc(C(=O)O/N=C(\N)c2ccc(C)cc2)c1	?	35%	-34%	57*	83*	2%
